Measured values from ChEMBL document CHEMBL1201862, “PubChem BioAssay data set” (2004).
Among all 310,000 compounds or so, about 11,000 (3.5%) were called active. About 8% were inconclusive and are not listed. No cut-off for these calls is given here. Shown is part of a subset that was picked to be rich in actives.

Each molecule was assayed against Nuclear receptor ROR-gamma (Mus musculus) (UniProt P51450) (assay: VP16 counterscreen qHTS for inhibitors of ROR gamma transcriptional activity.).
Assay type: functional

Nuclear receptor ROR-gamma (Mus musculus), sequence (P51450 whole entry): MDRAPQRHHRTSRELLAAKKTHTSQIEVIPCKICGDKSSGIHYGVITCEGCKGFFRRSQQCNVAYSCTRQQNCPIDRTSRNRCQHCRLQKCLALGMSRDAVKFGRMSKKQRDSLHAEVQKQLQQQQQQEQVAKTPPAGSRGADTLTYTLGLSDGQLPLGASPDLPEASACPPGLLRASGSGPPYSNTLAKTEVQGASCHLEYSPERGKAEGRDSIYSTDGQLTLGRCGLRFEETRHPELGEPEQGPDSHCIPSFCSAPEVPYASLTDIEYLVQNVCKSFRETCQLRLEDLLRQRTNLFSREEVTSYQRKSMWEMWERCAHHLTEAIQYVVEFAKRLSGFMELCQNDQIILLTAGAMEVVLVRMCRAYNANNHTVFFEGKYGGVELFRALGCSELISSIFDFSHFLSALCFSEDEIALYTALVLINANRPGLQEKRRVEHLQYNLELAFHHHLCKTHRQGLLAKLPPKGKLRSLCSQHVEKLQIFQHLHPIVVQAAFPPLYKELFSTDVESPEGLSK

Compound | Potency
Cl[Te]1(Cl)OCCO1 | 3.55 µM (active)
CNc1ccc2oc(C[C@@H]3OC4(CC[C@@H]3C)O[C@H](C(C)C(=O)c3ccc[nH]3)[C@H](C)C[C@H]4C)nc2c1C(=O)O (some centres not stated) | 631 µM (active)
